Where “and” joins values, the source holds several entries; their conditions need not be identical. Equal entries are not always repeated. Results filed as inconclusive are left out. The source holds several records for some structures; these can differ, active in one and inactive in another. Calls of active or inactive are those of the source. The call rests on the fitted dose curve; in most records, active means well fitted inhibition curve with a large enough effect; inconclusive means small, poorly fitted or top-dose-only effect; inactive means flat fitted curve, though single readings scatter.
Assays:
[1] = tested on: CRL-7250; assay: Cytotoxic Profiling of Annotated Libraries Using Quantitative High-Throughput Screening (AID 1296008); details: Five cell lines viability, CellTiter-Glo ATP luminescence, 48-72 h; max response: stronger effect = lower value
Outline: (§1)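 Cytotoxicity was measured as CellTiter-Glo ATP luminescence, read after 10 min at room temperature. Compound treatment of the cells lasted 48 or 72 hr at 37 degrees Celsius in a qHTS format.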

[2] = tested on: HEK293; assay: as above; details: Five cell lines viability, CellTiter-Glo ATP luminescence, 48-72 h; max response: stronger effect = lower value
Outline: as §1

[3] = tested on: HaCat; assay: as above; details: Five cell lines viability, CellTiter-Glo ATP luminescence, 48-72 h; max response: stronger effect = lower value
Outline: as §1

[4] = tested on: KB-3-1; assay: as above; details: Five cell lines viability, CellTiter-Glo ATP luminescence, 48-72 h; max response: stronger effect = lower value
Outline: as §1

[5] = tested on: NIH3T3; assay: as above; details: Five cell lines viability, CellTiter-Glo ATP luminescence, 48-72 h; max response: stronger effect = lower value
Outline: as §1

[6] = tested on: MCC-13; assay: qHTS assay to identify novel small-molecules to repurpose for Merkel cell carcinoma treatment (AID 1296009); details: MCC and control cell lines, CellTiter-Glo viability, 72 h; series mostly up to 46 µM
Outline: (§2)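 72 hr, 37 degree celsius; NPC 8-pt / MIPE 11-pt dose response; compound pinned in DMSO; CellTiter-Glo, 10 min RT, luminescence; normalized to no-cell and DMSO controls.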

[7] = tested on: MKL-1; assay: as above; details: MCC and control cell lines, CellTiter-Glo viability, 72 h; series mostly up to 46 µM
Outline: as §2

[8] = tested on: MKL-2; assay: as above; details: MCC and control cell lines, CellTiter-Glo viability, 72 h; series mostly up to 46 µM
Outline: as §2

[9] = tested on: UISO; assay: as above; details: MCC and control cell lines, CellTiter-Glo viability, 72 h; series mostly up to 46 µM
Outline: as §2

[10] = tested on: HACAT; assay: as above; details: MCC and control cell lines, CellTiter-Glo viability, 72 h; at 44.8 µM (top of the series) unless noted
Outline: as §2

[11] = tested on: NIH3T3; assay: as above; details: MCC and control cell lines, CellTiter-Glo viability, 72 h; at 44.8 µM (top of the series) unless noted
Outline: as §2

[12] = tested on: MCC-26; assay: as above; details: MCC and control cell lines, CellTiter-Glo viability, 72 h; series mostly up to 46 µM
Outline: as §2

[13] = tested on: HEK293T; assay: as above; details: MCC and control cell lines, CellTiter-Glo viability, 72 h; at 44.8 µM (top of the series) unless noted
Outline: as §2
Further: nearly all actives have a fitted effect of over 60% in size.
On the % scale 0 is the no-effect control and ±100 the full control effect; potency means the concentration at half of the fitted maximal effect.

CC(C)NCC(O)c1ccc([N+](=O)[O-])cc1 (stereo not drawn)
inactive: max response [1] -2.22% | max response [2] -8.6% | max response [3] -38.9% | max response [4] -11.6% | max response [5] -0.143% | Potency [6] | Potency [7] | Potency [8] | Potency [9]

CC(=O)NCCc1c[nH]c2ccccc12
inactive: max response [1] -10.8% | max response [2] -1.55% | outcome [3] | outcome [4] | outcome [5] | outcome [10] inactive [at 92 µM] | outcome [11] inactive [at 92 µM]

CCCCCC[C@H]1C(=O)O[C@H](C)[C@H](NC(=O)c2cccc(NC=O)c2O)C(=O)O[C@@H](C)[C@@H]1OC(=O)CC(C)C
inactive: max response [3] -16% | Potency [12]
active: Potency [1] 1480 nM | Potency [2] 469 nM | Potency [8] 4690 nM

COCCOCCO
inactive: max response [1] -4.64% | max response [2] -2.65% | max response [4] -8.22% | max response [5] 2.23% | Potency [6] | Potency [12] | Potency [7] | Potency [8] | Potency [9]

O=C1CCC[C@@H]2[C@H]3CCCN4CCC[C@@H](CN12)[C@@H]34
inactive: max response [1] 0.603% | max response [2] -4.12% | max response [3] 3.98% | max response [4] 2.17% | outcome [5] | Potency [6] | Potency [12] | Potency [7] | Potency [8] | outcome [11] | Potency [9]

O=C(Nc1ccncc1)C(=O)c1cn(Cc2ccc(Cl)cc2)c2ccccc12
active: Potency [1] 296 nM | Potency [2] 37.2 nM | Potency [4] 46.9 nM | Potency [5] 52.6 nM

C[C@@]12OC(=O)[C@]1([C@@H](O)[C@@H]1C=CCCC1)NC(=O)[C@H]2CCCl
active: Potency [1] 209 nM | Potency [2] 74.3 nM | Potency [3] 16600 nM | Potency [4] 418 nM | Potency [6] 3320 nM | Potency [7] 1180 nM | Potency [8] 526 nM | Potency [9] 1480 nM

C#C[C@]1(O)C=C[C@@H]2[C@@H]3CCC4=CC(=O)CC[C@@H]4[C@H]3CC[C@@]21CC
inactive: max response [1] -4.4% | max response [2] -3.75% | outcome [3] | max response [5] -5.86% | outcome [10] | Potency [6] | Potency [7] | Potency [8] | Potency [9]

C/C=C(/C)C(=O)O[C@H]1C(C)=C2[C@H]([C@@H]1OC(=O)CCCCCCC)[C@@](C)(OC(C)=O)C[C@H](OC(=O)CCC)[C@@]1(O)[C@H]2OC(=O)[C@@]1(C)O
active: Potency [1] 41.1 nM | Potency [2] 29.1 nM | Potency [4] 46.1 nM | Potency [5] 51.7 nM

COc1ccc(N(C(=O)Oc2c(C)cccc2C)c2ccnc(Nc3ccc(N4CCN(C)CC4)cc3)n2)c(OC)c1
inactive: max response [1] -8.13% and -61.8% | max response [2] 1.61% and -25.7% | max response [4] -15.9% | Potency [9]
active: Potency [4] 16400 nM | Potency [5] 18700 nM | Potency [7] 13200 nM

C[C@]12CC[C@H]3[C@@H](CCC4=CC(=O)CC[C@@]43C)[C@H]1CC[C@H]2OC(=O)CCC1CCCC1
inactive: max response [1] 2.84% | outcome [2] | max response [3] 4.09% | max response [4] 9.03% | max response [5] 3.21% | outcome [13] | Potency [6] | Potency [12] | Potency [7] | Potency [8] | Potency [9]

CC(C)(C)NC[C@H](O)c1ccc(O)cc1Cl
inactive: max response [1] -2.25% | max response [2] -9.08% | max response [4] 9.37% | max response [5] -4.5% | Potency [6] | Potency [12] | Potency [7] | Potency [8] | Potency [9]

c1ccc2c(CN3CCNCC3)cccc2c1
inactive: max response [1] -5.13% | max response [2] -5.02% | max response [3] 2.18% | outcome [4] | max response [5] 4.9% | Potency [6] | Potency [12] | Potency [7] | Potency [8] | Potency [9]

C=CC(=O)NCNC(=O)C=C
inactive: max response [1] -10.1% | outcome [2] | max response [3] -16.1% | max response [4] 1.85% | max response [5] -14.2% | outcome [13] inactive [at 92 µM] | Potency [6] | Potency [12] | Potency [7] | Potency [9]

CO[C@H]1CCC(O[C@H]2C[C@H]([C@]3(C)CC[C@]4(C[C@H](O)[C@@H](C)[C@@H]([C@@H](C)C=C(C)C(=O)[C@H](C)C[C@H](C)C(=O)O)O4)O3)O[C@]3(O[C@@H]([C@H]4O[C@@](O)(CO)[C@H](C)C[C@H]4C)C[C@H]3C)[C@H]2C)O[C@H]1C (stereo partly drawn)
inactive: max response [3] -21.4% | Potency [12]
active: Potency [1] 1050 nM | Potency [2] 590 nM | Potency [7] 935 nM | Potency [8] 662 nM

O=C1C=CC[C@@H]2[C@H]3CCCN4CCC[C@@H](CN12)[C@@H]34
inactive: max response [1] -6.72% and -5.8% | outcome [2] | max response [3] -19.8% and -9.45% | max response [4] 5.89% | outcome [5] | outcome [13] | Potency [6] | Potency [12] | Potency [7] | Potency [8] | outcome [11] | Potency [9]

O=S(=O)(O)C(F)(F)C(F)(F)C(F)(F)C(F)(F)F
inactive: max response [1] -7.36% | outcome [2] | max response [3] 2.96% | max response [4] -15.1% | outcome [5] | outcome [13] inactive [at 92 µM] | Potency [6] | Potency [12] | Potency [7] | Potency [8] | outcome [11] inactive [at 92 µM] | Potency [9]

C[C@@H]1O[C@@H](O[C@@H]2C=C3CC[C@@H]4[C@@H](CC[C@]5(C)[C@H](c6ccc(=O)oc6)CC[C@@]45O)[C@@]3(C)CC2)[C@H](O)[C@H](O)[C@H]1O
active: Potency [1] 11.8 nM | Potency [2] 16.6 nM | Potency [3] 46.9 nM | Potency [4] 26.4 nM | Potency [5] 3720 nM | Potency [6] 37.2 nM | Potency [7] 105 nM | Potency [8] 132 nM

CCNC(=O)C[C@@H]1N=C(c2ccc(Cl)cc2)c2cc(OC)ccc2-n2c(C)nnc21
inactive: max response [3] -10.8% | Potency [6]
active: Potency [1] 1.32 µM and 1.3 µM | Potency [2] 5170 nM | Potency [5] 1840 nM | Potency [8] 1660 nM

CCN1CCN(C(=O)Cc2ccc(Nc3ncc(F)c(Nc4ccc(C(=O)Nc5ccccc5Cl)cc4)n3)cc2)CC1
active: Potency [1] 26.4 µM and 16.4 µM | Potency [2] 3.72 µM and 2.59 µM | Potency [3] 8200 nM | Potency [4] 1840 nM | Potency [5] 20600 nM | Potency [8] 9350 nM

From PubChem BioAssay (NCATS)
